Data as given in PubChem BioAssay (EPA / NIEHS).
Calls of active or inactive are those of the source. The calls were made as follows: active = hit-call score of the fitted dose curve at least 0.9, where 1 is the maximum; inactive = score below 0.9.

Assay: CCTE_Padilla_ZF_Score.Tail: CCTE's 144 Hour Post-fertilization zebrafish Assay Score for Tail Malformation, Padilla Lab (AID 2284414)
Experimental: CCTE_Padilla_ZF_Phenotype_Score is a whole embryo, multiplexed assay using zebrafish ova exposed for 144 hours post fertilization on a 96-well plate.CCTE_Padilla_ZF_Score.Tail is one of one assay component(s) measured or calculated from the CCTE_Padilla_ZF_Phenotype_Score assay. It is designed to make measurements of zebrafish development as detected with brightfield microscopy of developing zebrafish embryos.Data from the assay component CCTE_Padilla_ZF_Score.Tail was analyzed into 1 assay endpoints. This assay endpoint, CCTE_Padilla_ZF_Score.Tail, was analyzed in the positive analysis fitting direction relative to DMSO as the negative control and baseline of activity. Using a type of viability reporter, gain-of-signal activity can be used to understand changes in developmentals as they relate to the whole embryo. To generalize the intended target to other relatable targets, this assay endpoint is annotated to the zebrafish development intended target family, where the subfamily is lower trunk morphogenesis.
Zebrafish husbandry: Wild type adult zebrafish (Danio rerio; undefined outbred stock obtained from Aquatic Research Organisms, Hampton, NH, 03842) were housed in an AAALAC-approved animal facility at 28C with a 14:10 h light: dark cycle (lights on at 08:30 h). Adult fish (2-3 females per male; density = 15-20 adults per tank) were kept in one of several 9-liter (L) flow-through colony tanks (Aquaneering Inc., San Diego, CA). All adults in a colony tank were placed in a 2 L (static) breeding tank (Aquatic Habitats, Apopka, FL) one hour prior to light onset. Typically, adults from two to three colony tanks were mated on the same day. Two hours after light onset the adults were returned to the colony tank. All embryos were gathered from each breeder tank, pooled, and placed in a 28C water bath for 2 h, followed by two washes with 0.06% bleach (v/v) in 10% Hanks' Balanced Salt Solution (13.7 mM NaCl 0.54 mM KCl, 25 uM Na2HPO4, 130 uM CaCl2 100 um MgSO4 and 420 um NaHCO3,), hereafter referred to as Hanks' solution, for 5 min in order to remove any residual bacteria or fungi. Immediately following washing, the embryos were examined, and healthy embryos were separated from dead or unfertilized eggs and moved into fresh Hanks'. Chemical exposures: Zebrafish embryos were exposed in 96-well plates. Between 6- and 8-hours post fertilization (hpf), healthy embryos (with chorions) were transferred, one embryo per well, into 96 well (0.5 mL) microtiter plates (Cell Culture-Treated, Flat-Bottom Microplate 96 well [Corning Costar, Kennebunk, ME; Cat 09-761-145]) filled with 200 uL of Hanks' solution. A random number generator was used to assign the order in which the rows of embryos were plated in 96 well plates each week. After plating, the embryos were dosed with 0.8 uL of the chemical dosing solution then immediately sealed with AlumaSeal II (Excel Scientific Inc, Victorville, CA) to prevent volatilization of the chemicals, and then placed in a leakproof secondary container. These containers were placed in an incubator maintained on a 14:10 h light: dark cycle at 26C for rearing. On 5 dpf, live larvae were gently moved out of the plate with test chemicals and into a new 96 well mesh plate (Millipore Corp., Bedford, MA) with just the Hanks' solution. Once within the mesh well plate, the animals were rinsed with 400 uL of fresh Hanks' three times, and then the plates were covered with a non-adhesive material (Microseal A, BioRad, Hercules, CA), plate lid added, and then plate sides wrapped in Parafilm (PM992, Bermis Company, Neenah, WI), and returned to the incubator. […]
With `O=C(O)C(F)(F)C(F)(F)C(F)(F)C(F)(F)C(F)(F)C(F)(F)C(F)(F)C(F)(F)C(F)(F)C(F)F` the outcome was “inactive”.
With `O=C(O)C(F)(F)C(F)(F)C(F)(F)C(F)(F)C(F)(F)C(F)(F)C(F)(F)C(F)(F)C(F)(F)C(F)(F)C(F)(F)C(F)(F)C(F)(F)F` the outcome was “inactive”.
For `O=C(Cl)C(F)(F)C(F)(F)C(F)(F)C(F)(F)C(F)(F)C(F)(F)C(F)(F)C(F)(F)F`, the outcome was “inactive”.
For `C=C(C)C(=O)OCC(F)(F)C(F)(F)C(F)(F)F`, the outcome was “inactive”.
In the case of `FC(F)(F)C(F)(F)C(F)(F)C(F)(F)C(F)(F)C(F)(F)CC1CO1` (stereo not given), the outcome is reported as “inactive”.
With `O=S(=O)(OCCOC(F)(F)F)C(F)(F)F` the outcome was “inactive”.
In the case of `O=P(O)(O)OCCC(F)(F)C(F)(F)C(F)(F)C(F)(F)C(F)(F)C(F)(F)F`, the outcome is reported as “inactive”.
In the case of `O=C(O)C(F)(F)C(F)(F)C(F)F`, the outcome is reported as “inactive”.
With `C=CC(=O)OCC(F)(F)C(F)(F)C(F)(F)C(F)(F)C(F)(F)C(F)(F)C(F)(F)F` the outcome was “inactive”.
In the case of `C=CC(F)(F)C(F)(F)C(F)(F)C(F)(F)C(F)(F)C(F)(F)C(F)(F)C(F)(F)F`, the outcome is reported as “inactive”.
For `CCCCCCCCC(F)(F)C(F)(F)C(F)(F)C(F)(F)C(F)(F)C(F)(F)F`, the outcome was “inactive”.
In the case of `O=S(=O)(O)C(F)(F)C(F)(F)C(F)(F)C(F)(F)C(F)(F)C(F)(F)C(F)(F)F`, the AC50 is reported as 31.2 µM (active).
For `O=C(O)C(F)(F)C(F)(F)C(F)(F)C(F)(F)C(F)(F)C(F)(F)C(F)(F)C(F)(F)C(F)(F)C(F)(F)C(F)(F)C(F)(F)F`, the outcome was “inactive”.
For `N=C(N)C(F)(F)C(F)(F)C(F)(F)C(F)(F)C(F)(F)C(F)(F)C(F)(F)F`, the outcome was “inactive”.
In the case of `OCCCC(F)(F)C(F)(F)C(F)(F)C(F)(F)C(F)(F)C(F)(F)C(F)(F)F`, the outcome is reported as “inactive”.
For `FC(F)(F)C(F)(F)C(F)(F)N(C(F)(F)C(F)(F)C(F)(F)F)C(F)(F)C(F)(F)C(F)(F)F`, the outcome was “inactive”.
With `O=C(O)C(F)(OC(F)(F)C(F)(OC(F)(F)C(F)(F)C(F)(F)F)C(F)(F)F)C(F)(F)F` (stereo not given) the outcome was “inactive”.
With `OCC(F)(F)C(F)(F)C(F)(F)F` the outcome was “inactive”.
For `FC(F)(F)C(F)(F)C(F)(F)C(F)(F)C(F)(F)C(F)(F)C(F)(F)C(F)(F)F`, the outcome was “inactive”.
For `FC(F)(F)C(F)(F)C(F)(F)C(F)(F)C(F)(F)C(F)(F)C(F)(F)C(F)(F)CCS`, the outcome was “inactive”.
In the case of `FC(F)(F)C(F)(F)C(F)(F)C(F)(F)C(F)(F)C(F)(F)CCS`, the outcome is reported as “inactive”.
With `O=C(O)C(F)(F)C(F)(F)OC(F)(F)F` the outcome was “inactive”.
In the case of `C=CC(=O)OCC(F)(F)C(F)(F)C(F)(F)C(F)(F)COC(=O)C=C`, the outcome is reported as “inactive”.
In the case of `FC(F)(I)C(F)(F)C(F)(F)C(F)(F)I`, the AC50 is reported as 80.4 µM (active).
In the case of `O=S(=O)(OCC(F)F)C(F)(F)F`, the outcome is reported as “inactive”.
In the case of `FC(F)(F)C(F)(F)C(F)(F)C(F)(F)C(F)(F)C(F)(F)C(F)(F)Br`, the outcome is reported as “inactive”.
For `FC(F)(F)C(F)(F)CNCC(F)(F)C(F)(F)F`, the outcome was “inactive”.
In the case of `O=C(O)C=C(C(F)(F)F)C(F)(F)F`, the outcome is reported as “inactive”.
With `FC(F)(F)C(F)(F)C(F)(F)C(F)(F)CCI` the outcome was “inactive”.
For `C=C(C)C(=O)OCCC(F)(F)C(F)(F)C(F)(F)C(F)(F)C(F)(C(F)(F)F)C(F)(F)F`, the outcome was “inactive”.
In the case of `O=C(CC(=O)C(F)(F)C(F)(F)F)C(F)(F)F`, the outcome is reported as “inactive”.
For `O=C(O)C(F)(F)C(F)(F)C(F)(F)C(F)(F)F`, the outcome was “inactive”.
For `C=C(C)C(=O)OCC(F)(F)C(F)(F)C(F)(F)C(F)(F)C(F)(F)C(F)(F)C(F)(F)F`, the outcome was “inactive”.
For `O=C(O)C(F)(F)C(F)(F)C(F)(F)C(F)(F)C(F)(F)C(F)(F)C(F)(F)C(F)(F)Cl`, the outcome was “inactive”.
With `O=C(O)C(F)(F)C(F)(F)C(F)(F)F` the outcome was “inactive”.
In the case of `OCC(F)(F)C(F)(F)C(F)(F)C(F)(F)C(F)(F)C(F)(F)F`, the outcome is reported as “inactive”.
In the case of `OCC(F)(F)C(F)(F)C(F)(F)C(F)(F)C(F)(F)C(F)F`, the outcome is reported as “inactive”.
For `FC(F)(Br)C(F)(F)C(F)(F)C(F)(F)C(F)(F)C(F)(F)Br`, the outcome was “inactive”.
With `NC(=O)C(F)(F)C(F)(F)C(F)(F)C(F)(F)F` the outcome was “inactive”.
For `Cc1ccc(S(=O)(=O)OCC(F)(F)C(F)(F)C(F)(F)C(F)(F)C(F)(F)C(F)F)cc1`, the outcome was “inactive”.
